Pf growth 96h: P. falciparum growth inhibition at 96 hours. P. falciparum luciferase reporter growth, 96 h. Potency, µM (top dose mostly 28.7 µM), usual class: inhibitors. 6.9% of 320,000 active
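P. falciparum expressing integrated firefly luciferase grown in erythrocytes (2% hematocrit, 0.05% parasitemia final) with compounds for 96 hours at 37 C, 5% CO2. Growth inhibition read as loss of luminescence after adding luciferase detection reagent.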
Marburg entry inh: Marburg virus entry inhibition; Potency, µM (top dose mostly 37.8 µM), hits mostly inhibitors; Marburg virus pseudotyped entry inhibition, cell reporter; 1.8% of 300,000 active; calls by dose curve; tested in HEK293 cells
CHX counter: affects cycloheximide protein synthesis inhibition readout, counter-screen. AID 2314. cell reporter, cycloheximide protein synthesis inhibition counterscreen. max response, %. 12% of 300,000 active; in the data active = max response mostly above about 13%, no sharp cut-off; inactive = mostly below about 14%; also: read at 38.3 µM for the half of the compounds with a filed dose
Lassa entry inh: Lassa virus entry inhibition. Lassa virus pseudotype entry inhibition, cell reporter. AID 540256. Potency, µM (series often up to 37.9 µM), usual class: inhibitors. 1.2% of 300,000 active; calls by dose curve; tested in HEK293 cells; also: nearly all actives have a fitted effect of over 50% in size
Shiga inhibitor: inhibitors of Shiga toxin in Vero cells | inhibition, % at 38.7 µM | 9.2% of 290,000 active | AID 2315 | Vero cells, Shiga toxin protein synthesis inhibition reporter; in the data active = inhibition mostly above about 28%, no sharp cut-off; inactive = mostly below about 43%
Pf growth 48h: P. falciparum growth inhibition at 48 hours (one generation) | P. falciparum luciferase growth in erythrocytes, 48 h | AID 504832 | Potency, µM (series often up to 28.7 µM), most hits filed as inhibitors | 5.9% of 310,000 active
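Compounds are pin-transferred into medium, infected erythrocytes (2% hematocrit, 0.1% parasitemia final) are added, and plates sit one parasite generation at 37 C in 5% CO2. Detection reagent is then added and luminescence measured.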
Numbers stand for hits; n = inactive; u = inconclusive; x = not tested or not shown; [ ] = another dose, or the depositor's remark. Most compounds without a hit are left out; they make up all but 19% or so of the library. Unless noted, calls follow the shape of the dose curve; as a rule, active = well fitted inhibition curve with a large enough effect; inconclusive = small, poorly fitted or top-dose-only effect, or another doubt; inactive = no such curve, though single readings can be large or run the other way.

SMILES	Pf growth 96h	Marburg entry inh	CHX counter	Lassa entry inh	Shiga inhibitor	Pf growth 48h
CN(C)C(CNC(=O)c1ccc(S(=O)(=O)Nc2ccccc2F)cc1)c1ccccc1 (stereo unspecified)	n	n	n	n	n	n
COc1cccc(/C=N/NC(=O)c2cc(-c3cccn3C)n[nH]2)c1O	u	8.9µM	n	2.2µM	n	u
CCn1c(SCC(=O)NCc2ccc(F)cc2)nc2c(c1=O)SC(C)C2 (stereo unspecified)	u	n	n	n	n	n
CCCCN(C)C(=O)c1cccc(OC2CCN(CC(C)(C)C)CC2)c1	13.1µM	x	n	x	n	u
Cc1ccc(C(=O)/C=C/Nc2ccccc2C(N)=O)cc1	n	u	19.4	u	n	n
Cc1ccc(NC(=O)C2=C(c3ccccc3)S(=O)(=O)CCS2(=O)=O)cc1	n	u	34	u	n	n
CCOC(=O)N/N=C/c1cccc(Cl)c1Cl	n	u	40.3	n	78.5	n
CCCc1nc2ccccc2c(=O)n1N	n	n	n	n	n	x
COc1ccc(-c2nnc(SCC(=O)O)n2Cc2ccccc2)cc1	7.4µM	n	n	n	n	n
Cc1cc([N+](=O)[O-])nn1CC(=O)Nc1c(C)n(C)n(-c2ccccc2)c1=O	n	n	n	n	n	n
Cc1ccc(Nc2nc(N)c([N+](=O)[O-])c(NCCO)n2)cc1C	n	n	27.3	n	n	n
CCN(CC)CCn1c(=N)n(CC(O)COc2cccc(C)c2)c2ccccc21 (stereo unspecified)	n	u	n	u	n	u
COc1ccc2c(c1)c(C1=C(c3c[nH]c4ccccc34)C(=O)NC1=O)cn2CCCN(C)C	x	x	n	x	n	x
CN(CC(=O)Nc1ccccc1Cl)CC(=O)c1c(N)n(Cc2ccccc2)c(=O)n(C)c1=O	u	x	x	x	x	n
c1ccc(SCc2nc(-c3ccncc3)n[nH]2)nc1	n	n	n	n	45.6	n
COc1cccc(CN(C)S(=O)(=O)c2cccs2)c1	n	u	n	n	n	n
CC(C)CN(CC(C)C)C(=O)Nc1ccccc1F	n	n	n	n	n	n[5.75 µM]
Cc1c(N)c(C)c([N+](=O)[O-])c(C)c1[N+](=O)[O-]	n	n	n	n	n	n
O=c1c(O)c(-c2cccs2)oc2ccc(Cl)cc12	x	n	n	n	n	n
CCCS(=O)(=O)c1nc(S(=O)(=O)c2ccc(C)cc2)c(N2CCOCC2)s1	n	n	n	n	n	12µM
Cc1c(O)c(S(=O)(=O)c2ccccc2)c(=O)n(-c2ccccc2)c1-c1ccccc1	n	u	n	n	n	n
Cc1ccc(S(=O)(=O)N2CCN(C(=O)CSCc3ccc(C(C)C)cc3)CC2)cc1	u	x	x	x	x	9.28µM
CC(C)Cc1nnc(NC(=O)c2cc([N+](=O)[O-])ccc2N2CCOCC2)s1	n	n	19	n	n	n
CCCOc1ccc(-c2cccc(NS(=O)(=O)c3ccc(CC)cc3)c2)nn1	x	x	x	n	x	x
Nc1nc(CCl)nc(N(c2ccccc2)c2ccccc2)n1	2.1µM	u	n	u	n	5.2µM
SMILES	Pf growth 96h	Marburg entry inh	CHX counter	Lassa entry inh	Shiga inhibitor	Pf growth 48h
COc1ccc(CNC(=O)Nc2cn(CC(C)C)c(=O)c3ccccc23)c(OC)c1	x	u	x	n	x	x
O=C(N/N=C/c1ccc[nH]1)c1cc2ccccc2cc1O	n	n	31	n	78	u
Cc1cc(C(=O)CSc2nnnn2-c2ccccc2)c(C)n1CC1CCCO1 (stereo unspecified)	n	n	58	u	49	n
OCCOCCNc1ncnc2c1cnn2-c1ccccc1	n	n	n	n	n	1.31µM
CCCc1nc2ccccc2n1CCOc1ccccc1	4.1µM	n	n	n	n	x
CC(Sc1ncc(C(F)(F)F)cc1Cl)C(=O)NC(N)=O (stereo unspecified)	u	n	n	x	n	u
COc1cccc(/C=C/c2nc(C#N)c(NCC(C)C)o2)c1	n	x	29	x	85	n
Cc1cccc(NC(=O)c2ccc(C(=O)c3ccccc3)o2)c1	u	n	36.8	n	72.7	n
S=C(NCc1ccncc1)Nc1ccc(Br)cc1Cl	n	x	n	x	n	n
Cc1ccc(CCNC(=O)CS(=O)Cc2nc(-c3ccccc3F)oc2C)cc1 (stereo unspecified)	n	n	n	n	n	n
Cc1cc(Cl)ccc1NC(=S)N(CCCN1CCOCC1)Cc1cccs1	11.7µM	u	n	n	n	u
O=C(O)CSc1ncnc2nc[nH]c12	n	n	n	n	n	x
O=C(NC12CC3CC(CC(C3)C1)C2)c1ccc([N+](=O)[O-])cc1	n	x	n	x	n	n
O=C(CSc1nnc(SCc2cccc3ccccc23)s1)N=Nc1c(O)[nH]c2ccccc12	n	n	n	x	n	n
O=C(c1cc2ccccc2o1)N1CCN(S(=O)(=O)/C=C/c2ccccc2)CC1	u	u	n	n	n	n
CCOc1cccc(/C=C(/C#N)c2nc3ccccc3[nH]2)c1OCC(=O)O	u	x	22.1	x	x	n
Cc1ccccc1C(=O)N1CCN(S(=O)(=O)c2ccccc2)CC1	13µM	n	n	n	n	n
CC(=O)N=c1c(C#N)cc2c(=O)n3ccccc3nc2n1Cc1ccccc1	8.3µM	n	n	n	n	u
N=c1oc2ccc(Cl)cc2cc1C(=O)Nc1ccc(F)cc1	n	u	24	n	44	n
COc1ccc(C(=O)O/N=C(\N)c2ccccc2)c(OC)c1	n	1.5µM	32	u	n	n
COc1ccc(C(=O)N/C(=C\c2cccc3ccccc23)C(=O)NCCc2c[nH]c3ccccc23)cc1OC	5.9µM	n	n	n	n	2.9µM
Cc1ccc2c(c1)c1ncnc(N3CCOCC3)c1n2C	u	u	28	u	94	u
COc1ccc(C(CNC(=O)c2ccc(NS(=O)(=O)c3ccc4c(c3)OCCO4)cc2)N(C)C)cc1 (stereo unspecified)	u	n	x	n	x	u
